Compound in the assay: Nc1nc2c(ncn2[C@@H]2O[C@H](COP(=O)(O)OP(=O)(O)OP(=O)(O)O)[C@@H](O)[C@H]2O)c(=O)[nH]1 [guanosine triphosphate]
In words: NP40-soluble protein abundance relative to vehicle (solubility fold change) (ratio); higher = more soluble protein in presence of GTP. An outline of the steps: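 In three independent experiments, Jurkat crude lysate made by Dounce homogenisation was treated for 10 min at room temperature and then 3 min at 37 °C with eight concentrations ranging from 0.1 to 10 mM. It was then solubilised with 0.8% NP40 plus benzonase for 60 min at 4 °C and ultracentrifuged. The supernatant was TMT-labelled for LC-MS/MS, and each value is the fold change against the detergent-processed vehicle for the same replicate, using vsn-normalised intensities.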

NP40-soluble protein abundance data for 15 targets are collected here from the supplement of paper PMC6411743.

± gives the standard deviation of the averaged measurements. Of roughly 5,400 targets only a part is listed; those with the largest changes were picked by preference.

Chain of UniProt Q9BPX3 (Q9BPX3 whole entry, looked up): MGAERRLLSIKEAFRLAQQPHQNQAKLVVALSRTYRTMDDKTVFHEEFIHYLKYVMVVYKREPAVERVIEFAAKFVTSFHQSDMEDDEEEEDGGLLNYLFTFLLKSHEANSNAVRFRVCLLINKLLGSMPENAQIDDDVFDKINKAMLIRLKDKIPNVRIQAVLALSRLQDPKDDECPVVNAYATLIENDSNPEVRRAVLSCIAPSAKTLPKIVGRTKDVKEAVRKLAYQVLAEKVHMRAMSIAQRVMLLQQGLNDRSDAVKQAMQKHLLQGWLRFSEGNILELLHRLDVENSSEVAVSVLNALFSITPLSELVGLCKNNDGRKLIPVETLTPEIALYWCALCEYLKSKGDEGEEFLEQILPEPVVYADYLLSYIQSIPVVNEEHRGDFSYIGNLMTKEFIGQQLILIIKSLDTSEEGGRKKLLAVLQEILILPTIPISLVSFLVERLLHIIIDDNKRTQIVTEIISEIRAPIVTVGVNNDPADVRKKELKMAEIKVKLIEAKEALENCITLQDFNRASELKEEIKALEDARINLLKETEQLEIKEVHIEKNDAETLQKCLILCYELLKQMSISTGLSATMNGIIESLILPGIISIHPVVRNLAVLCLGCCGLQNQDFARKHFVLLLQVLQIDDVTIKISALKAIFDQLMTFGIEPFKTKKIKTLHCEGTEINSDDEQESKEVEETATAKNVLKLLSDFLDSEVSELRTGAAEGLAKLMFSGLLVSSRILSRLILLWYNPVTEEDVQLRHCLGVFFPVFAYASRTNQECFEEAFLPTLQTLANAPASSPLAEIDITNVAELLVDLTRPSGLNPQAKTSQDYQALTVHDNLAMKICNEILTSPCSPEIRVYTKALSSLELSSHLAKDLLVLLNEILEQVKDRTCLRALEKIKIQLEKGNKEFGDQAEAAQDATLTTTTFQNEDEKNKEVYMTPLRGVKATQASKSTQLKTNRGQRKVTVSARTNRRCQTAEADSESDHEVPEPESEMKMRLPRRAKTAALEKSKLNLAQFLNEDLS
Chain of UniProt Q96PZ0 (Q96PZ0 whole entry): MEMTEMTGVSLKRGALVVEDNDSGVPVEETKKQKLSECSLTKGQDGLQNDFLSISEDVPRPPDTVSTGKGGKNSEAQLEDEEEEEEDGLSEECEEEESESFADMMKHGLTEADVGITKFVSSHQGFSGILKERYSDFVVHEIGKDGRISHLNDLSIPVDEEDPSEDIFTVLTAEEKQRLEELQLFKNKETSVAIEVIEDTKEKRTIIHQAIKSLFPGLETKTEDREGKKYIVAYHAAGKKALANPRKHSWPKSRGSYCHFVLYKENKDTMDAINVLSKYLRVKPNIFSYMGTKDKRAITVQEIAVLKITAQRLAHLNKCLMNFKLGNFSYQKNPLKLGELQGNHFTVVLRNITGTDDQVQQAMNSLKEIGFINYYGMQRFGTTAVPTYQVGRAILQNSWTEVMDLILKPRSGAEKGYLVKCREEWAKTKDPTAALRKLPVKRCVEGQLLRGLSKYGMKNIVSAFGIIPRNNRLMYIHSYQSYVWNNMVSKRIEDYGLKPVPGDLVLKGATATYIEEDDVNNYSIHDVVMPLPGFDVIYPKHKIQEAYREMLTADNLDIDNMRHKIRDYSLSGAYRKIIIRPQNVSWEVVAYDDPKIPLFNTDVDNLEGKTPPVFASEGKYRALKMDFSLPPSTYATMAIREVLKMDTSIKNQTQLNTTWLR
Chain of UniProt Q9UKV8 (Q9UKV8 whole entry): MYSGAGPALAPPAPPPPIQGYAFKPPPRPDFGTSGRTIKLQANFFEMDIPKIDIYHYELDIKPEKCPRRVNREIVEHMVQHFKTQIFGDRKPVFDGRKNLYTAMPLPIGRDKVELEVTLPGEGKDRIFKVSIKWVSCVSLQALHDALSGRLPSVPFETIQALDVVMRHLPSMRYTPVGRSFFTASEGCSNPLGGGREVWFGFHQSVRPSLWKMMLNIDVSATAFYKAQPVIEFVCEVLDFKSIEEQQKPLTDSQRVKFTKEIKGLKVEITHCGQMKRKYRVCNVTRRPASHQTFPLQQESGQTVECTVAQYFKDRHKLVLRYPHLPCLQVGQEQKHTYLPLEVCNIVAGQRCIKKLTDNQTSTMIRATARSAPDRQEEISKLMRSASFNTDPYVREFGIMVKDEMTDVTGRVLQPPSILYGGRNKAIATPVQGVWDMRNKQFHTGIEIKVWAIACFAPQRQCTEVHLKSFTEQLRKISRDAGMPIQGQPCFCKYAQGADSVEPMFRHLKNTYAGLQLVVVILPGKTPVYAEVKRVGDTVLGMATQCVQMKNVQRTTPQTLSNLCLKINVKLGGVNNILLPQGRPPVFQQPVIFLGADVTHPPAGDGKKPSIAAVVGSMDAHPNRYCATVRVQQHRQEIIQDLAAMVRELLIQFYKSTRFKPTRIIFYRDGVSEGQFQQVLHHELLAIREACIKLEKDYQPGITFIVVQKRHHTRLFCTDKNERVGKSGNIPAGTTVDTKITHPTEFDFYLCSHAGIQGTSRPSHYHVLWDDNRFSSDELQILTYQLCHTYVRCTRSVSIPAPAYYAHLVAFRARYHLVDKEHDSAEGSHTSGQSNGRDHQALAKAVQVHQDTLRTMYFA
Chain of UniProt Q92917 (Q92917 whole entry): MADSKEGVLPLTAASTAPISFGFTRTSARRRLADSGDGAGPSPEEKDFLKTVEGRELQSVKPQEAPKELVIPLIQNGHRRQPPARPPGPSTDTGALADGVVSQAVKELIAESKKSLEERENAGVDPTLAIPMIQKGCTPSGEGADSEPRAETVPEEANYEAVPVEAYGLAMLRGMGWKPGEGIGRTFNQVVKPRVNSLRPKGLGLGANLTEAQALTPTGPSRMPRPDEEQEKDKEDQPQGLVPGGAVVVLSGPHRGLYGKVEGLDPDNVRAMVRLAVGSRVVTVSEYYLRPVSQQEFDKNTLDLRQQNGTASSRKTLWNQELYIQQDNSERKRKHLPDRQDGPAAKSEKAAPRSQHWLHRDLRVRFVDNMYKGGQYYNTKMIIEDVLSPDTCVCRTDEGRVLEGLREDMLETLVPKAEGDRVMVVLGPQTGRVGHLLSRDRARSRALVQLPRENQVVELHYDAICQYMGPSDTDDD
Chain of UniProt Q969P0 (Q969P0 whole entry): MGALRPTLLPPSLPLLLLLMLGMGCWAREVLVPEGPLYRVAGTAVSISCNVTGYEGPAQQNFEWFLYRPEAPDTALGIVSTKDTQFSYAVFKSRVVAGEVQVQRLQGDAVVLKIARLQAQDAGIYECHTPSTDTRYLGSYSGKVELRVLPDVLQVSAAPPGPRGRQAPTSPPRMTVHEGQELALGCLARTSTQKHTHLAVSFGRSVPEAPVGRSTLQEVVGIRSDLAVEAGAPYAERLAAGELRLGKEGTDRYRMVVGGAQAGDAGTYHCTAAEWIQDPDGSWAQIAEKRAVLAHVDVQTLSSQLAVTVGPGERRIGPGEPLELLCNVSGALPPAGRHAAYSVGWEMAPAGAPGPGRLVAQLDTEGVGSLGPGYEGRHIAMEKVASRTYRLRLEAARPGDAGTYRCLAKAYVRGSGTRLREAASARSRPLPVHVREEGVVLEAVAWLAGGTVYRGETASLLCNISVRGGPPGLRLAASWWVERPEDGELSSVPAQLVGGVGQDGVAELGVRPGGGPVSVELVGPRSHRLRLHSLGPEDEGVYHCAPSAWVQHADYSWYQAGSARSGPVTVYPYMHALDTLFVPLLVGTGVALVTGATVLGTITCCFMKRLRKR
Chain of UniProt Q9P2J5 (Q9P2J5 whole entry, looked up): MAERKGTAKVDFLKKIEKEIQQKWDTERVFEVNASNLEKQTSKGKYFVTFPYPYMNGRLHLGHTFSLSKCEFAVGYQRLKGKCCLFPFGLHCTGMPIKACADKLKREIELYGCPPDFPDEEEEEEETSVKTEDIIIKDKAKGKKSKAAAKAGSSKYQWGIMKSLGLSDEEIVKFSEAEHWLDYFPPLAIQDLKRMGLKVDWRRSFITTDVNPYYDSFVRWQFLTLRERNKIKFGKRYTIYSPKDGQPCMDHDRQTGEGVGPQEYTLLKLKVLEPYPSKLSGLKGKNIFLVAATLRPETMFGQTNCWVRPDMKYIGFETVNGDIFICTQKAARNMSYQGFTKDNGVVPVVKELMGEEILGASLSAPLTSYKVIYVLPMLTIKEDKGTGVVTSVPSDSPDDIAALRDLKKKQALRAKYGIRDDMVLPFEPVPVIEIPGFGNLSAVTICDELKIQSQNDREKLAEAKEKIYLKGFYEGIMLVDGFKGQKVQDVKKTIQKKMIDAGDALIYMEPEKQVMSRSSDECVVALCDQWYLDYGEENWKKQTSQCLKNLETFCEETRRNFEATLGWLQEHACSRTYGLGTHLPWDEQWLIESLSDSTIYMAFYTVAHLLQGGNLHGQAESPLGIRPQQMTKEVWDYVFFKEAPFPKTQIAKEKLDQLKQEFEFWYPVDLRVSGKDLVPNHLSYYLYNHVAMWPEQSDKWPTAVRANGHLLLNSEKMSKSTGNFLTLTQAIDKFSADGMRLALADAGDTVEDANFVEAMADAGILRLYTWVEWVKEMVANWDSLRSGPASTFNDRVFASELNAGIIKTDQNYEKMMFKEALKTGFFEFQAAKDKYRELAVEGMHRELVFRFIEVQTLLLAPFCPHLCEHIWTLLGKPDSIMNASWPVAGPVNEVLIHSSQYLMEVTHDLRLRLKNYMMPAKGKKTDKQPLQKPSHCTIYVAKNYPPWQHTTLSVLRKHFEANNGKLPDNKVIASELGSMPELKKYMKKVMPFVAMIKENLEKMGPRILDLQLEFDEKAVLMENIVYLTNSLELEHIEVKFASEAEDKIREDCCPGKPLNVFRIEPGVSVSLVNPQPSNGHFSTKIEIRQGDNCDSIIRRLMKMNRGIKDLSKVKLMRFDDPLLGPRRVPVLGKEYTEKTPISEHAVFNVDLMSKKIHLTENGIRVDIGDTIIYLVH
Chain of UniProt Q9Y3D0 (Q9Y3D0 whole entry): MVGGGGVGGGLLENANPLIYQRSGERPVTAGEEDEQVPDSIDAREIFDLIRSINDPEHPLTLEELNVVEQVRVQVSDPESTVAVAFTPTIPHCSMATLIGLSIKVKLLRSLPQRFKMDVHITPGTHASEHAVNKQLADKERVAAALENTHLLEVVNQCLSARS

Take UniProt Q9UKV8: the NP40-soluble protein abundance (concentration: 0.1mM) came out at 1.08 ± 0.065; the NP40-soluble protein abundance (concentration: 0.5mM) came out at 1.14 ± 0.053; the NP40-soluble protein abundance (concentration: 1mM) is 1.06 ± 0.045; the NP40-soluble protein abundance (concentration: 2mM) stood at 1.11 ± 0.053; the NP40-soluble protein abundance (concentration: 4mM) came to 1.1 ± 0.026; the NP40-soluble protein abundance (concentration: 6mM) stood at 1.07 ± 0.078. For the same target, the NP40-soluble protein abundance by setting is: (concentration: 8mM) 1.07 ± 0.057; (concentration: 10mM) 1.05 ± 0.061.

Turning to PUS7 (UniProt Q96PZ0), the NP40-soluble protein abundance (concentration: 0.1mM) worked out at 0.992 ± 0.013; the NP40-soluble protein abundance (concentration: 0.5mM) was 0.992 ± 0.016; the NP40-soluble protein abundance (concentration: 1mM) turned out to be 0.944 ± 0.046; the NP40-soluble protein abundance (concentration: 2mM) worked out at 0.944 ± 0.029; the NP40-soluble protein abundance (concentration: 4mM) is 0.907 ± 0.053; the NP40-soluble protein abundance (concentration: 6mM) stood at 0.917 ± 0.022. Also, the NP40-soluble protein abundance came to 0.889 ± 0.038 (concentration: 8mM) and 0.892 ± 0.059 (concentration: 10mM).

As to XRN2 (UniProt Q9H0D6), the NP40-soluble protein abundance is, setting by setting: (concentration: 0.1mM) 0.993 ± 0.025; (concentration: 0.5mM) 0.995 ± 0.027; (concentration: 1mM) 0.974 ± 0.017; (concentration: 2mM) 0.977 ± 0.027; (concentration: 4mM) 0.985 ± 0.018; (concentration: 6mM) 0.986 ± 0.027. Moreover, the NP40-soluble protein abundance stood at 1 ± 0.039 (concentration: 8mM) and 0.982 ± 0.028 (concentration: 10mM).

Take UniProt Q93052|A0A087WZF1|C9JXK9: the NP40-soluble protein abundance runs as follows: (concentration: 0.1mM) 0.985 ± 0.047; (concentration: 0.5mM) 0.946 ± 0.086; (concentration: 1mM) 0.944 ± 0.072; (concentration: 2mM) 0.906 ± 0.071; (concentration: 4mM) 0.884 ± 0.063; (concentration: 6mM) 0.896 ± 0.081. For the same target, the NP40-soluble protein abundance reads like this: (concentration: 8mM) 0.906 ± 0.083; (concentration: 10mM) 0.901 ± 0.09.

With GPKOW (UniProt Q92917), the NP40-soluble protein abundance (concentration: 0.1mM) was 0.974 ± 0.07; the NP40-soluble protein abundance (concentration: 0.5mM) came to 0.995 ± 0.067; the NP40-soluble protein abundance (concentration: 1mM) turned out to be 1.02 ± 0.077; the NP40-soluble protein abundance (concentration: 2mM) is 0.975 ± 0.086; the NP40-soluble protein abundance (concentration: 4mM) stood at 0.968 ± 0.071; the NP40-soluble protein abundance (concentration: 6mM) was found to be 0.99 ± 0.059. Further, the NP40-soluble protein abundance is 0.998 ± 0.057 (concentration: 8mM) and 1.01 ± 0.088 (concentration: 10mM).

On to FN3KRP (UniProt Q9HA64), for which the NP40-soluble protein abundance by setting is: (concentration: 0.1mM) 0.9717 ± 0.0097; (concentration: 0.5mM) 0.991 ± 0.014; (concentration: 1mM) 0.927 ± 0.032; (concentration: 2mM) 0.913 ± 0.061; (concentration: 4mM) 0.905 ± 0.042; (concentration: 6mM) 0.884 ± 0.031. Also, the NP40-soluble protein abundance is, setting by setting: (concentration: 8mM) 0.89 ± 0.047; (concentration: 10mM) 0.868 ± 0.051.

As for UniProt Q9UG63|Q9UG63-2, the NP40-soluble protein abundance reads like this: (concentration: 0.1mM) 1.1 ± 0.076; (concentration: 0.5mM) 1.11 ± 0.014; (concentration: 1mM) 1.07 ± 0.072; (concentration: 2mM) 1.35 ± 0.072; (concentration: 4mM) 1.83 ± 0.061; (concentration: 6mM) 2.15 ± 0.12. In addition, the NP40-soluble protein abundance (concentration: 8mM) is 2.39 ± 0.11 and the NP40-soluble protein abundance (concentration: 10mM) came out at 2.744 ± 0.018.

In the case of UniProt Q9Y3D0, the NP40-soluble protein abundance (concentration: 0.1mM) came out at 0.836 ± 0.067; the NP40-soluble protein abundance (concentration: 0.5mM) stood at 0.869 ± 0.033; the NP40-soluble protein abundance (concentration: 1mM) turned out to be 1.02 ± 0.042; the NP40-soluble protein abundance (concentration: 2mM) amounted to 1.04 ± 0.049; the NP40-soluble protein abundance (concentration: 4mM) was found to be 0.987 ± 0.043; the NP40-soluble protein abundance (concentration: 6mM) came to 1.04 ± 0.013. In addition, the NP40-soluble protein abundance is 1.04 ± 0.089 (concentration: 8mM) and 1.09 ± 0.17 (concentration: 10mM).

Turning to LARS (UniProt Q9P2J5), the NP40-soluble protein abundance (concentration: 0.1mM) turned out to be 1.05 ± 0.078; the NP40-soluble protein abundance (concentration: 0.5mM) amounted to 1.13 ± 0.15; the NP40-soluble protein abundance (concentration: 1mM) was 1.07 ± 0.18; the NP40-soluble protein abundance (concentration: 2mM) came to 1.17 ± 0.26; the NP40-soluble protein abundance (concentration: 4mM) came out at 1.2 ± 0.26; the NP40-soluble protein abundance (concentration: 6mM) stood at 1.21 ± 0.28. Further, the NP40-soluble protein abundance turned out to be 1.16 ± 0.24 (concentration: 8mM) and 1.09 ± 0.23 (concentration: 10mM).

UniProt Q9UKZ1: the NP40-soluble protein abundance is, setting by setting: (concentration: 0.1mM) 1.52 ± 0.81; (concentration: 0.5mM) 1.19 ± 0.11; (concentration: 1mM) 1.4 ± 0.41; (concentration: 2mM) 2.81 ± 2.7; (concentration: 4mM) 1.26 ± 0.14; (concentration: 6mM) 1.24 ± 0.11. The NP40-soluble protein abundance amounted to 1.29 ± 0.15 (concentration: 8mM) and 1.36 ± 0.051 (concentration: 10mM).

UniProt Q969P0|Q969P0-3: the NP40-soluble protein abundance reads like this: (concentration: 0.1mM) 1.02 ± 0.066; (concentration: 0.5mM) 1 ± 0.048; (concentration: 1mM) 0.961 ± 0.07; (concentration: 2mM) 0.956 ± 0.058; (concentration: 4mM) 0.932 ± 0.069; (concentration: 6mM) 0.932 ± 0.049. Besides, the NP40-soluble protein abundance is 0.953 ± 0.053 (concentration: 8mM) and 0.919 ± 0.077 (concentration: 10mM).

Take NOP58 (UniProt Q9Y2X3): the NP40-soluble protein abundance stood at 1.01 ± 0.049 (concentration: 0.1mM); 1.02 ± 0.019 (concentration: 0.5mM); 1.07 ± 0.075 (concentration: 1mM); 1.19 ± 0.044 (concentration: 2mM); 1.4 ± 0.066 (concentration: 4mM); 1.58 ± 0.13 (concentration: 6mM). For the same target, the NP40-soluble protein abundance (concentration: 8mM) stood at 1.77 ± 0.11 and the NP40-soluble protein abundance (concentration: 10mM) worked out at 2.07 ± 0.16.

For NCAPG (UniProt Q9BPX3), the NP40-soluble protein abundance runs as follows: (concentration: 0.1mM) 0.992 ± 0.015; (concentration: 0.5mM) 1.06 ± 0.016; (concentration: 1mM) 0.986 ± 0.03; (concentration: 2mM) 1.03 ± 0.044; (concentration: 4mM) 0.978 ± 0.042; (concentration: 6mM) 1.01 ± 0.047. Besides, the NP40-soluble protein abundance was found to be 0.987 ± 0.056 (concentration: 8mM) and 1.01 ± 0.031 (concentration: 10mM).

Turning to UniProt Q9C0B5|Q9C0B5-2, the NP40-soluble protein abundance turned out to be 1.02 ± 0.049 (concentration: 0.1mM); 0.949 ± 0.024 (concentration: 0.5mM); 0.96 ± 0.018 (concentration: 1mM); 0.938 ± 0.012 (concentration: 2mM); 0.903 ± 0.018 (concentration: 4mM); 0.909 ± 0.019 (concentration: 6mM). For the same target, the NP40-soluble protein abundance stood at 1.02 ± 0.03 (concentration: 8mM) and 0.997 ± 0.029 (concentration: 10mM).

For CDV3 (UniProt Q9UKY7), the NP40-soluble protein abundance is, setting by setting: (concentration: 0.1mM) 0.957 ± 0.072; (concentration: 0.5mM) 1.05 ± 0.071; (concentration: 1mM) 0.915 ± 0.072; (concentration: 2mM) 0.955 ± 0.11; (concentration: 4mM) 0.889 ± 0.093; (concentration: 6mM) 1 ± 0.092. In addition, the NP40-soluble protein abundance by setting is: (concentration: 8mM) 1.09 ± 0.083; (concentration: 10mM) 1.11 ± 0.068.
